Compound activity: PubChem BioAssay, Broad Institute
C diff HTS – C. difficile growth inhibitors, primary screen, HTS. Clostridium difficile clinical isolate growth, OD600, 24 h; hits give low values. growth activity, negative = inhibition, % at 16 µg/mL (by protocol). hit rate 0.25% among 86,000;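 active = mean growth activity at or below -80% and every replicate also at or below -80%; inconclusive = mean at or below -80% but some replicate above -80%; inactive = mean growth activity above -80%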;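 also: 0% = DMSO wells and -100% = levofloxacin 16 µg/mL wells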
Tcruzi prolif – T. cruzi intracellular proliferation inhibitors, primary screen, cell-based, beta-gal Tulahuen parasites, NIH3T3 host, luminescence. hit rate 5.9% among 77,000. AID 624255, 2012. inhibition, % at 8.34 µM. T. cruzi beta-gal in NIH3T3, GalScreen luminescence, 90 h;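 active = mean inhibition above about 93%, with at least 55% of replicates each passing it, limit read from the data, passing the limit was not always enough; inconclusive = only one of those two conditions holds; inactive = neither condition holds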
Pf Dd2 inh – P. falciparum Dd2 growth inhibitors, primary screen, SYBR Green fluorescence, single dose replicates; AID 1159554, 2015; hit rate 2.3% among 94,000; 72 h; hits give low values; activity change, % at 10 µM; in the data active = activity change below about -80%; inconclusive = no clear call, values can overlap the other calls
Numbers without * were called inactive; ? = inconclusive; nt = not tested or not shown; ! = not confirmed by another sample. A selection: hits, their analogues and other compounds. The true share with any hit is near 6.8%.

SMILES	C diff HTS	Tcruzi prolif	Pf Dd2 inh
C[C@@H]1CN([C@@H](C)CO)C(=O)c2c(c3ccccc3n2C)-c2ccccc2CO[C@H]1CN(C)Cc1ccc(Cl)c(Cl)c1	4.0	nt	-91.1*
C[C@@H]1CN([C@@H](C)CO)C(=O)c2cccc(NC(=O)Nc3ccc(C(F)(F)F)cc3)c2O[C@@H]1CN(C)Cc1ccccc1	-97.6*	29.4	-26.3
COCC(=O)N1CC2(CCN(S(C)(=O)=O)CC2)c2c(n(C)c3cc(OC)ccc23)[C@H]1CO	-5.5	nt	-21.7
C[C@@H]1CN([C@@H](C)CO)C(=O)c2cc(NC(=O)Nc3ccc(C(F)(F)F)cc3)ccc2O[C@@H](C)CCCCO[C@@H]1CN(C)S(=O)(=O)c1cccs1	7.3	37.5	-56.3
O=C(C[C@@H]1CC[C@@H]2[C@H](COC[C@H](O)CN2C(=O)Nc2cc(Cl)cc(Cl)c2)O1)N1CCOCC1	-100.8*!	-25.3	nt
COCC#Cc1ccc2c(c1)O[C@H](CN(C)C)[C@@H](C)CN([C@H](C)CO)S2(=O)=O	0.7	0.3	25.8
OC[C@@H]1[C@@H](c2ccc(C#Cc3ccccc3F)cc2)[C@H]2CN(CC3CCOCC3)CCCCN12	3.1	88.0	-68.4
COC(=O)[C@H]1[C@H](CO)[C@H]2Cn3c(ccc(-c4cccc(OC)c4)c3=O)[C@H]2N1CC1CC1	12.5	74.7	0.0
CC(C)CC#Cc1ccc2c(c1)O[C@@H](CN(C)Cc1ccc(F)cc1)[C@@H](C)CN([C@H](C)CO)S2(=O)=O	15.9	101.8	-7.1
C[C@H]1CN([C@@H](C)CO)S(=O)(=O)c2ccc(Br)cc2O[C@@H]1CN(C)C(=O)C1CCC1	nt	27.5	1.9
C[C@@H]1CN([C@H](C)CO)C(=O)Cc2cc(NC(=O)Cc3cn(C)c4ccccc34)ccc2O[C@H]1CN(C)Cc1ccccc1	-16.3	66.0	-11.2
Cn1cnc(S(=O)(=O)N2CC[C@@H]3[C@H](CO)Nc4ccc(-c5cccc(F)c5)cc4[C@@H]32)c1	-13.0	93.1	13.8
Cc1ccc(S(=O)(=O)N(C)C[C@@H]2Oc3cc(C#Cc4ccncc4)ccc3S(=O)(=O)N([C@@H](C)CO)C[C@H]2C)cc1	1.6	82.3	-81.4*
C[C@@H]1CCCCO[C@H](CN(C)Cc2ccc(C(F)(F)F)cc2)[C@@H](C)CN([C@@H](C)CO)C(=O)c2cc(NC(=O)c3ccccc3)ccc2O1	23.3	68.2	-85.6*
C[C@H](CO)N1C[C@H](C)[C@H](CN(C)S(=O)(=O)c2ccc(F)cc2)OCc2ccccc2-c2c(n(C)c3ccccc23)C1=O	nt	83.9	-87.4*
CCCC#Cc1ccc([C@@H]2[C@@H](CO)N3CCCCN(Cc4ccncc4)C[C@@H]23)cc1	-14.5	94.9	-10.3
COc1ccc(NC(=O)Nc2ccc3c(c2)C(=O)N([C@@H](C)CO)C[C@H](C)[C@@H](CN(C)S(=O)(=O)c2ccccc2)OCCCC[C@H](C)O3)cc1	-4.9	30.8	-54.9
C[C@@H]1CCCCO[C@H](CN(C)S(=O)(=O)c2cccs2)[C@@H](C)CN([C@@H](C)CO)C(=O)c2cc(NC(=O)Nc3ccc(C(F)(F)F)cc3)ccc2O1	-0.2	93.8	-86.9*
O=C(Cc1ccccn1)NCC[C@@H]1CC[C@H](NC(=O)CN2CCOCC2)[C@H](CO)O1	-1.2	nt	-4.0
O=C(NCC[C@H]1CC[C@H](NS(=O)(=O)Cc2ccccc2)[C@@H](CO)O1)C1CC1	-1.8	nt	15.6
COc1ccc2c3c(n(C)c2c1)[C@H](CO)N(CC1CC1)CC31CCN(C(=O)CN(C)C)CC1	4.5	nt	-41.5
C[C@@H]1CN([C@@H](C)CO)C(=O)c2cc(NC(=O)C3CCCCC3)ccc2O[C@@H](C)CCCCO[C@H]1CN(C)S(=O)(=O)c1ccccc1	-1.9	22.5	-72.1
C[C@@H]1CN([C@@H](C)CO)C(=O)c2ccccc2-c2ccccc2CO[C@H]1CN(C)C(=O)Nc1cccc(C(F)(F)F)c1	0.3	48.8	-87.4*
O=C(Nc1ccccc1)N[C@@H]1CC[C@@H](CCn2cc(C3(O)CCCC3)nn2)O[C@H]1CO	-4.1	35.7	-7.5
C[C@H]1CCCCO[C@@H](CN(C)Cc2ccc(C(F)(F)F)cc2)[C@@H](C)CN([C@@H](C)CO)C(=O)c2cc(NC(=O)c3ccccc3)ccc2O1	13.0	63.3	-59.4
SMILES	C diff HTS	Tcruzi prolif	Pf Dd2 inh
O=C(C[C@@H]1CC[C@H]2[C@@H](COC[C@@H](O)CN2C(=O)Nc2ccc(C(F)(F)F)cc2)O1)NCC1CCCCC1	-100.0*!	nt	7.0
Cc1noc(C)c1S(=O)(=O)Nc1ccc2c(c1)C(=O)N([C@H](C)CO)C[C@@H](C)[C@H](CN(C)S(=O)(=O)c1cn(C)cn1)OCCCC[C@@H](C)O2	12.2	29.3	24.1
C[C@H](CO)N1C[C@H](C)[C@@H](CN(C)C(=O)Cc2cccnc2)Oc2cc(C#Cc3ccccc3F)ccc2S1(=O)=O	-4.5	nt	-83.6*
C[C@H]1CN([C@@H](C)CO)S(=O)(=O)c2ccc(C#Cc3ccncc3)cc2O[C@@H]1CN(C)S(=O)(=O)c1ccccc1	3.7	23.4	-93.1*
O=C(C[C@@H]1CC[C@@H](NC(=O)CCN2CCCCC2)[C@@H](CO)O1)Nc1nccs1	nt	-39.7	-8.6
COc1ccc(-c2ccc(C3[C@@H]4CN(Cc5cc(OC)cc(OC)c5)C[C@H]3N4)cc2)cc1 (stereo not given in full)	-100.5*!	nt	-87.5*!
O=S(=O)(c1cccs1)N1CCCCN2[C@H](CO)[C@H](c3ccc(C4=CCCC4)cc3)[C@H]2C1	33.1	75.7	-42.6
O=C(C[C@H]1CC[C@@H](NS(=O)(=O)c2ccccc2)[C@@H](CO)O1)N1CCN(c2ccccc2)CC1	-0.5	nt	7.5
COc1ccc2c3c([nH]c2c1)[C@H](CO)N(Cc1ccccc1)CC31CCN(CC2CC2)CC1	7.8	nt	-92.5*
C[C@@H]1CN([C@H](C)CO)C(=O)c2cc(NC(=O)Nc3ccccc3)ccc2O[C@@H]1CN(C)Cc1ccc(C(F)(F)F)cc1	-0.1	29.0	0.2
COc1ccc2c3c(n(C)c2c1)[C@@H](CO)N(C(=O)C1CC1)CC31CCN(C(=O)Nc2cccc(F)c2)CC1	3.5	nt	-91.2*
C[C@@H]1CCCCO[C@H](CN(C)S(C)(=O)=O)[C@@H](C)CN([C@@H](C)CO)C(=O)c2cc(NC(=O)c3ccccc3)ccc2O1	-2.5	16.9	nt
Cc1ccccc1S(=O)(=O)N1CCCCN2[C@H](CO)[C@H](c3ccc(-c4cccc(F)c4)cc3)[C@H]2C1	-13.9	71.2	-72.7
C[C@@H]1CN([C@@H](C)CO)C(=O)c2cc(NC(=O)Nc3ccc(C(F)(F)F)cc3)ccc2O[C@@H](C)CCCCO[C@H]1CN(C)CC1CCCCC1	-106.6*	88.0	-60.3
C[C@@H]1CN([C@@H](C)CO)C(=O)c2cc(NC(=O)Nc3cccc4ccccc34)ccc2O[C@H]1CN(C)Cc1ccc2c(c1)OCO2	2.6	15.6	-3.7
CO[C@H]1CN(C)C(=O)c2cc(NS(C)(=O)=O)ccc2OC[C@@H](C)N(C(=O)C2CCCCC2)C[C@@H]1C	nt	28.8	nt
CCNC(=O)[C@@H]1[C@@H](CO)[C@@H]2Cn3c(ccc(-c4ccccc4OC)c3=O)[C@@H]2N1CC	-2.7	12.3	11.2
CCC(=O)N1[C@H](CN(CC)C(=O)c2cccc(F)c2)[C@H](c2ccccc2)[C@@H]1CO	-6.2	12.8	-56.2
CN1c2ccc(-c3ccc(C#N)cc3)cc2[C@H]2[C@H](CCN2S(=O)(=O)c2cccc(F)c2)[C@@H]1CO	1.7	66.8	-8.9
